Screening results deposited in PubChem BioAssay by National Center for Advancing Translational Sciences (NCATS).
Many of the other results were omitted from the sample, so hits are more common in it than they were.
TDP-43 rescue: rescues yeast from TDP-43 toxicity | 45,000 compounds, 0.45% hits | yeast TDP-43 toxicity rescue, BacTiter-Glo growth, 24 h | Potency, µM (series often up to 46.1 µM), hits mostly activators; active means well fitted activation curve with a large enough effect; further: 0% is about no effect; nearly all actives have a fitted effect of over 55% in size
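TDP-43-expressing yeast, pregrown in raffinose, seeded at OD600 0.02 in galactose medium with compound for 24 hr at 30 deg C. Growth read by BacTiter-Glo luminescence, so rescue of toxicity appears as activation.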
* = called active by the depositor. Potency means the concentration at half of the fitted maximal effect.

OC(CNc1ncnc2sccc12)c1ccccc1 (stereo not given) was read as TDP-43 rescue inactive.
Screening COc1ccc(CNC(=O)c2ccc(-c3ccc(F)c(F)c3)c3ccoc23)cc1OC returned TDP-43 rescue inactive.
Screening Cc1ccc(CN(C(=O)COc2ccc(C(C)(C)C)cc2)C2CCS(=O)(=O)C2)o1 (stereo not given) returned TDP-43 rescue inactive.
COC(=O)c1ccc(COc2ccc(/C=N/O)cc2OC)o1 was read as TDP-43 rescue inactive.
For O=c1[nH]cnc2scc(-c3ccc(Br)cc3)c12 the results were TDP-43 rescue inactive.
CC(=O)c1ccc(Sc2nnnn2-c2ccccc2)c([N+](=O)[O-])c1 was read as TDP-43 rescue 20µM*.
N#C/C(=C\c1ccccc1)C(=O)N1CCN(c2ccccc2F)CC1 was read as TDP-43 rescue inactive.
Screening CC1CN(C(=O)C(Sc2ccccc2)c2ccccc2)CC(C)O1 (stereo not given) returned TDP-43 rescue inactive.
`O=C(NC(=S)Nc1ccc2c(c1)OCCO2)c1cccc(Br)c1` gave TDP-43 rescue 12.6µM*.
CC1CCCC(NC(=O)COC(=O)c2ccc([N+](=O)[O-])o2)C1C (stereo not given) was read as TDP-43 rescue 12.6µM*.
Screening Cc1nc2ccc(NC(=O)c3ccc(=O)[nH]c3)cc2s1 returned TDP-43 rescue inactive.
`CN(C(=O)c1cccc(COc2ccc(Cl)cc2Cl)c1)c1ccccc1` gave TDP-43 rescue inactive.
`CC(O)(c1cccc(F)c1)c1nc(-c2cccc(F)c2)cs1` (stereo not given) gave TDP-43 rescue inactive.
CCOC(=O)c1c(NC(C)=O)c2c3c(sc2n1Cc1nc(-c2cccc(C)c2)oc1C)CCCC3 was read as TDP-43 rescue inactive.
Screening CCOc1ccccc1C(=O)Nc1cc(-c2nc3cccnc3s2)ccc1C returned TDP-43 rescue inactive.
For CSc1ccc(CNC(=O)Cc2csc3ccccc23)cc1 the results were TDP-43 rescue inactive.
`Cc1cccc(Nc2c3c(nc4nncn24)CCC3)c1` gave TDP-43 rescue inactive.
`O=S(=O)(c1cc(C(F)(F)F)ccc1Cl)N1CCN(c2ncnc3ccccc23)CC1` gave TDP-43 rescue inactive.
Screening CC(=O)Nc1ccc(OCCOc2ccccc2C(C)=O)cc1 returned TDP-43 rescue inactive.
`Clc1c(-c2ccccc2)nc2ccccn12` gave TDP-43 rescue inactive.
Screening COc1ccc(CCC(=O)NCc2nc3cccnc3n2Cc2ccc(C)cc2)cc1 returned TDP-43 rescue inactive.
For Cc1ccc(NC(=O)[C@@H]2CCCN2S(=O)(=O)c2ccccc2F)cc1 the results were TDP-43 rescue inactive.
COc1ccccc1NC(=O)CN1C(=O)C(c2ccc(F)cc2)=NC1(C)C was read as TDP-43 rescue inactive.
Screening COc1cccc(C(O)c2nc(-c3ccccc3C)cs2)c1 (stereo not given) returned TDP-43 rescue 11.2µM*.
`COc1cccc(CNC(=O)C2CCN(C(=O)c3sccc3-n3cccc3)CC2)c1` gave TDP-43 rescue inactive.
